The whole screen tested about 4,400 compounds, of which about 390 (8.9%) showed an effect of 50% or more. The entries come from a sample that favours strong results as a whole.

For this test, the system named is Trypanosoma brucei. The experiment in a line: DNDI: Inhibition of Human African Trypanosomiasis, SBRI 427, in vitro at 2 ug.mL-1. It is filed as functional.
For the compound `CC(C)(C)COc1ncccc1/C(=N/O)N1CCCCCC1`, the “% inhibition” value is reported as 8%. As for `CC1CCCN1/C(=N\O)c1cccnc1Oc1ccc(Cl)cc1` (configuration not stated), the figure is -13%; as for `CCN(Cc1coc(-c2ccc(C(F)(F)F)cc2)n1)c1ccccc1`, 4%.

With `Cc1ccc(Oc2ccc(/C(=N/O)N3CCN(c4ccccc4)CC3)cn2)c(C)c1`, the “% inhibition” value was 18%. As for `CC(C)c1ccc(N/C(=N\O)c2cccnc2OCc2ccccc2F)cc1`, the figure is -12%. Regarding `COc1ccccc1CCNCc1coc(-c2ccccc2Br)n1`, the “% inhibition” value is 6%. Consider `Clc1ccc(-c2nc(CN(Cc3ccccn3)Cc3ccccn3)co2)c(Cl)c1`, for which the “% inhibition” value is 58%. As for `Cc1ccc(Oc2nc(C)ccc2/C(=N/O)NCC(C)(C)C)c(C)c1`, the figure is 11%; as for `Cc1cc(C)n(/C(=N\O)c2ccc(Oc3ccc4ccccc4c3)nc2)n1`, 12%. As for `CCc1ccc(Oc2ccc(/C(=N/O)NC3CCCC3)cn2)cc1`, the figure is 78%; as for `C=CCN(CC=C)Cc1coc(-c2cccs2)n1`, -3%. The same measure for `COc1ccc(NCc2coc(-c3ccc(OC)cc3)n2)cc1`: 9%; for `O/N=C(\NCc1c(F)cccc1F)c1cccnc1OC1CCC1`: 10%. On to `COc1ccc(CN/C(=N\O)c2ccc(Oc3cccc(F)c3)nc2)cc1`, for which the “% inhibition” value was determined as -3%. With `COc1ccccc1Oc1ncccc1/C(=N/O)NCc1ccco1`, the “% inhibition” value was 27%.

For `COc1cccc(-c2nc(CN3CCN(c4ccccn4)CC3)co2)c1`, the “% inhibition” value is -9%.

Consider `Cc1cc(Oc2ccc(/C(=N/O)NCc3ccncc3)cn2)cc(C(C)C)c1`, for which the “% inhibition” value is reported as 3%. As for `CCc1ccc(Oc2ncccc2/C(=N/O)NCc2ccccc2OC)cc1`, the figure is 99%; as for `O/N=C(/c1cccnc1Oc1ccc(-n2cncn2)cc1)N1CCCc2ccccc21`, 10%; as for `CC(CNCc1coc(-c2cccc3ccccc23)n1)c1ccccc1` (configuration not stated), 8%.

With `Cc1cc(Oc2ccc(/C(=N/O)N3CCN(c4ccc(F)cc4)CC3)cn2)cc(C(C)C)c1`, the “% inhibition” value came to 3%. For the compound `Clc1ccccc1-c1nc(CNCCN2CCOCC2)co1`, the “% inhibition” value is listed as 2%. The same measure for `O/N=C(/c1ccc(Oc2ccc3ccccc3c2)nc1)N1CCCCC1`: 12%; for `COc1ccc(Oc2ncccc2/C(=N/O)NC2CCC2)cc1`: 98%; for `CN(/C(=N\O)c1ccc(Oc2c(F)c(F)cc(F)c2F)nc1)C1CCCCC1`: 21%. As for `CN(Cc1coc(-c2ccc(C(F)(F)F)cc2)n1)c1ccccc1`, the figure is 1%; as for `Fc1cccc(-c2nc(CNC3C[C@H]4CC[C@@H]3C4)co2)c1` (some centres not stated), -5%. Regarding `CN(CCCNCc1coc(-c2ccc(C(F)(F)F)cc2)n1)c1ccccc1`, the “% inhibition” value is given as -7%. As for `O/N=C(\NCc1ccccc1F)c1ccc(Oc2ccc(Cl)cc2)nc1`, the figure is -6%; as for `O/N=C(\NCC1CCCCC1)c1ccc(Oc2ccc(Cl)cc2)nc1`, 93%; as for `c1ccc2c(-c3nc(CNCCCN4CCCC4)co3)cccc2c1`, 93%. As for `COc1ccc(Oc2ncccc2/C(=N/O)NCc2cccnc2)cc1`, the figure is -2%; as for `COc1ccc(CN/C(=N\O)c2ccc(C)nc2OCc2ccccc2F)cc1`, -1%; as for `CCC(CC)N/C(=N\O)c1cccnc1Oc1ccc(C)c2c1CCC2`, 99%.

As to `CCOc1ccccc1Oc1ncccc1/C(=N\O)NCc1ccncc1`, the “% inhibition” value amounted to 0%. Regarding `c1ccc(CN2CCC(NCc3coc(-c4cccc5ccccc45)n3)C2)cc1` (configuration not stated), the “% inhibition” value is reported as 14%. The same measure for `COc1cccc(CN/C(=N\O)c2cccnc2OCC2CCCCC2)c1`: 71%; for `COc1ccc(-c2nc(CNC3CCN(Cc4ccccc4)CC3)co2)cc1`: 97%.

For the compound `CCN(Cc1coc(-c2ccc(F)cc2)n1)c1ccc2c(c1)OCO2`, the “% inhibition” value was determined as -2%. For `Fc1ccc(-c2nc(CNC3CCc4ccccc43)co2)cc1` (configuration not stated), the “% inhibition” value was 28%. As for `CC1CC(N/C(=N\O)c2cccnc2Oc2ccc(C(C)C)cc2)CC(C)(C)C1` (configuration not stated), the figure is 98%. The same measure for `FC(F)(F)Oc1ccc(CNCc2coc(-c3ccc(Br)cc3)n2)cc1`: 8%; for `O/N=C(\NC1CCCCC1)c1ccc(Oc2ccc(Cl)cc2)nc1`: 93%.

As for `C/C(=C\C#N)N/C(=N\O)c1ccnc(Oc2cc(C)ccc2C(C)C)c1`, the “% inhibition” value was 21%. Regarding `Cc1cccc(-c2nc(CN(Cc3ccccn3)Cc3ccccn3)co2)c1`, the “% inhibition” value is 63%. The same measure for `Cc1ccc(Oc2ncccc2/C(=N/O)NCc2ccco2)c2c1CCC2`: -6%; for `CCc1ccc(Oc2ncccc2/C(=N/O)N2CCN(C)CC2)cc1`: -4%. As for `Cc1ccc(/C(=N/O)NCCN2CCCC2)c(Oc2cccc(F)c2)n1`, the “% inhibition” value came out at -3%. As for `CSc1ccccc1Oc1ncccc1/C(=N/O)N1CCN(c2ccc(F)cc2)CC1`, the figure is 19%; as for `O/N=C(/c1ccnc(Oc2cccc(F)c2)c1)N1CCC=N1`, 4%; as for `Cc1ccc(-c2nc(CNCc3ccc(C)o3)co2)cc1`, -7%. With `Clc1ccc(-c2nc(CNCCN3CCOCC3)co2)c(Cl)c1`, the “% inhibition” value is 0%. As for `Cc1ccc(/C(=N/O)N2CCSC2)c(Oc2ccc3oc4ccccc4c3c2)n1`, the figure is 14%; as for `N/C(=N\O)c1cccnc1Oc1cccc(C(F)(F)F)c1`, 46%. As for `Cc1ccc(Oc2nc(C)ccc2/C(=N/O)Nc2ccccc2)c(C)c1`, the figure is -4%. The same measure for `COc1ccc(Oc2cc(/C(=N/O)NCc3ccncc3)ccn2)cc1`: 9%; for `COc1ccc(-c2nc(CN3CCN(c4cccc(Cl)c4)CC3)co2)cc1`: 10%; for `CC1CCCC(NCc2coc(-c3cccc(F)c3)n2)C1C` (configuration not stated): 10%. `COCCN/C(=N\O)c1cccnc1Oc1c(F)cccc1F`: the “% inhibition” value was determined as 65%. The same measure for `CC(C)COc1ncccc1/C(=N/O)NC1CCCCC1`: 82%; for `CCCCN(C)Cc1coc(-c2cccc3ccccc23)n1`: 16%; for `COc1ccc(Oc2nc(C)ccc2/C(=N/O)NC2CC2)cc1`: 4%.

With `COc1cc(-c2nc(CN3CCC(Cc4ccccc4)CC3)co2)cc(OC)c1OC`, the “% inhibition” value was 6%. The same measure for `COc1ccc(Oc2ncccc2/C(=N/O)NCc2ccccc2C)cc1`: 85%; for `CCCN/C(=N\O)c1ccc(C)nc1OCc1cccc(F)c1`: 0%; for `Cc1ccc(/C(=N/O)NC2CCCCC2)c(Oc2cccc(C(C)C)c2)n1`: 22%.

Consider `O/N=C(/c1cccnc1OC1CCC1)N1CCN(c2ccc(F)cc2)CC1`, for which the “% inhibition” value is on record as 7%. The same measure for `CCc1ccc(Oc2ccc(/C(=N/O)NCC3CC3)cn2)cc1`: 99%; for `CSc1ccc(Oc2ncccc2/C(=N/O)NCc2ccccn2)cc1C`: 2%; for `CC(C)(C)c1ccc(CNCc2coc(-c3ccc(O)cc3)n2)cc1`: 36%. On to `O/N=C(/c1ccnc(Oc2cccc3cnccc23)c1)N1CCN(c2ccccc2)CC1`, for which the “% inhibition” value was 7%. The same measure for `CCN(CC)Cc1coc(-c2cccc(OC)c2)n1`: 11%.

Regarding `Fc1cccc(-c2nc(CNc3cc[nH]n3)co2)c1`, the “% inhibition” value is 45%. As for `CCOc1cccc(-c2nc(CN3CCN(c4cc(C)nc5ccccc45)CC3)co2)c1`, the figure is 11%; as for `CCC1CCCCN1Cc1coc(-c2cccc3ccccc23)n1` (configuration not stated), 84%. As for `CC(C)(C)CN/C(=N\O)c1ccc(Oc2ccc3oc4ccccc4c3c2)nc1`, the figure is 8%; as for `CC(C)c1ccc(N/C(=N\O)c2cccnc2OCC(F)(F)F)cc1`, 1%; as for `CCC(CC)N/C(=N\O)c1ccc(C)nc1Oc1ccc(F)cc1`, 24%. As for `Cc1nccn1/C(=N\O)c1cccnc1OCC(C)C`, the figure is -13%.

For the compound `CN(Cc1cccnc1)/C(=N\O)c1ccnc(Oc2cccc(F)c2)c1`, the “% inhibition” value came out at 2%. The same measure for `COc1ccc(CCN(C)Cc2coc(-c3cc(OC)c(OC)c(OC)c3)n2)cc1OC`: 9%; for `O/N=C(\NCc1cccs1)c1cccnc1OCC1CCCCC1`: -4%; for `COCC(C)N/C(=N\O)c1cccnc1Oc1ccccc1OCc1ccccc1` (configuration not stated): -7%.

As for `CSc1ccc(Oc2nc(C)ccc2/C(=N/O)N2CCSC2)cc1`, the “% inhibition” value was found to be 1%. As for `O/N=C(\NCc1ccccc1)c1ccc(Oc2ccc(-n3ccnc3)cc2)nc1`, the figure is 16%; as for `CC1(C)[C@H]2CC[C@@H](CNCc3coc(-c4ccc(F)cc4)n3)[C@@H]1C2`, 99%.

In the case of `COC[C@H]1CCCN1Cc1coc(-c2ccc(O)cc2)n1`, the “% inhibition” value is on record as 16%. The same measure for `Cc1ccccc1-c1nc(CNC23C[C@H]4C[C@@H](C2)C[C@@H](C3)C4)co1`: 49%.

For `O/N=C(\NCc1cc(F)cc(F)c1)c1ccc(Oc2c(F)c(F)cc(F)c2F)nc1`, the “% inhibition” value was 10%. As for `Cc1ccc(/C(=N/O)NC2CC2)c(Oc2ccc3ccccc3c2)n1`, the figure is 16%; as for `O/N=C(\Nc1ccccc1)c1ccc(Oc2ccc3ccccc3c2)nc1`, -7%. As for `CCN(Cc1ccccc1)Cc1coc(-c2cc(OC)c(OC)c(OC)c2)n1`, the figure is -20%. The same measure for `CCN(Cc1coc(-c2ccccc2C)n1)c1ccc2c(c1)OCO2`: 13%. For the compound `CCC(CC)N/C(=N\O)c1ccc(C)nc1Oc1ccc(SC)c(C)c1`, the “% inhibition” value is recorded as 6%. Consider `CSc1ccc(Oc2ncccc2/C(=N/O)NCc2cccnc2)cc1C`, for which the “% inhibition” value is 10%.

For `O/N=C(\NCc1ccncc1)c1cccnc1Oc1ccc2oc3ccccc3c2c1`, the “% inhibition” value was 10%. As to `Cc1ccc(Oc2nc(C)ccc2/C(=N/O)N2CCN(c3ccccc3)CC2)c(C)c1`, the “% inhibition” value was 15%. As for `CCOc1ccccc1-c1nc(CNC23C[C@H]4C[C@@H](C2)C[C@@H](C3)C4)co1`, the figure is 9%. As for `CCc1ccc(Oc2ncccc2/C(=N/O)NCc2ccncc2)cc1`, the figure is 5%; as for `Cc1nccn1/C(=N\O)c1ccnc(Oc2ccc(Cl)cc2)c1`, 5%; as for `O/N=C(/c1cccnc1Oc1ccccc1F)N1CCOCC1`, 13%. As for `COc1ccccc1Oc1ncccc1/C(=N/O)Nc1ccccc1`, the figure is 62%; as for `c1ccc2c(-c3nc(CNCCCn4ccnc4)co3)cccc2c1`, 54%; as for `Cc1cccc(CNCc2coc(-c3ccc(O)cc3)n2)c1`, -10%. As to `Cc1ccc(Oc2nc(C)ccc2/C(=N/O)NCC2CCCCC2)c(C)c1`, the “% inhibition” value is listed as 62%. The same measure for `CC(C)COc1ncccc1/C(=N/O)NC1CCN(Cc2ccccc2)C1` (configuration not stated): -2%; for `CCN(CCC#N)Cc1coc(-c2cccc3ccccc23)n1`: 10%; for `Cc1cc(C)cc(Oc2nc(C)ccc2/C(=N/O)NCCN2CCOCC2)c1`: 15%. As for `CC(C)N(C)Cc1coc(-c2ccccc2Cl)n1`, the figure is 4%; as for `COCC(C)N/C(=N\O)c1ccnc(Oc2ccc(F)c(Cl)c2)c1` (configuration not stated), 99%. Regarding `CCN(CC)c1cccc(Oc2ncccc2/C(=N/O)NC2CC(C)CC(C)(C)C2)c1` (configuration not stated), the “% inhibition” value was -6%. As for `COc1cccc(Oc2ccc(/C(=N/O)NC3CCN(Cc4ccccc4)C3)cn2)c1` (configuration not stated), the “% inhibition” value is recorded as -3%. As for `CC(C)C(C)NCc1coc(-c2ccc(O)cc2)n1` (configuration not stated), the “% inhibition” value is on record as 33%.

Turning to `CCc1ccc(Oc2ncccc2/C(=N/O)NCc2cccnc2)cc1`, the “% inhibition” value is 3%. The same measure for `O/N=C(\NC1CCCCC1)c1ccnc(Oc2ccc(F)c(F)c2)c1`: 99%; for `Cc1cc(Oc2ccc(/C(=N/O)N3CCCC3C)cn2)cc(C(C)C)c1` (configuration not stated): 93%; for `CCCc1nccn1Cc1coc(-c2ccc(Cl)cc2Cl)n1`: 50%.

The values are drawn from ChEMBL document CHEMBL1857833, “Screening and optimization of specific chemical series against human African Trypanosomiasis (HAT)”.
